Experimental findings from the supplement of paper PMC4237247 are described below.

The test system of this assay is HeLa. The experiment in a line: percent cells in G2/M phase; higher = more G2/M arrest. As to conditions: 10 µM; 20 h; hit class: G2/M-phase inhibitor. How it is done:
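HTS of 79,827 drug-like compounds at 10 uM. HeLa cells in 384-well plates were treated for 20 h, fixed, stained with Vybrant DyeCycle Green and scanned on an Acumen eX3 cytometer to give per-well cell cycle profiles. Only G2/M hits (>=67% G2/M) are listed.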
On to `CN1Cc2c(ccc3c2OCO3)[C@@H]2[C@H]1c1cc3c(cc1C[C@@H]2O)OCO3` [Chelidonine monohydrate (+)], for which the “percent cells in G2/M phase” value turned out to be 72%.
